Holding throughout (assay): NCI-60 one-dose screen, 48 h (100 = growth as untreated, 0 = no growth, -100 = all killed)
Common to all, as to details: 10 µM unless noted

Test [1] concerns HCT-15 colon.
The subject of test [2] is HT29 colon.
Test [3] concerns SNB-75 CNS.
For test [4], the system named is SNB-19 CNS.
The test system of test [5] is U251 CNS.
Test [6] has as its system SK-MEL-5 melanoma.
The subject of test [7] is UACC-62 melanoma.
Test [8] deals with LOX IMVI melanoma.
The subject of test [9] is SK-MEL-28 melanoma.
For test [10], the system named is SK-MEL-2 melanoma.
The test system of test [11] is EKVX NSCLC.
The test system of test [12] is SN12C renal.
For test [13], the system named is UO-31 renal.
Test [14] has as its system TK-10 renal.
In test [15] the test system is ACHN renal.
The test system of test [16] is CAKI-1 renal.
The test system of test [17] is A498 renal.
For test [18], the system named is CCRF-CEM leukemia.
The test system of test [19] is MOLT-4 leukemia.
For test [20], the system named is PC-3 prostate.

Experimental findings from PubChem BioAssay (NCI) are described below.

About 83,000 compounds went through this panel and 20% of them were active in at least one assay; those are over-represented in the sample as a whole.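 Each cell line was grown in a 96-well plate and treated with one concentration of compound for 48 hours. Values below 10 were considered active.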 A number with no mark means an inactive call. Calls of active or inactive are those of the source.

For the compound `Cc1cccc2c(=O)c3c(sc12)c(NCc1ccccc1)nc1ccccc13`, the growth in [1] was 64.3%; in test [2] it was 83.4%; in test [3], 96.1%; in test [4], 107%; in test [5], 101%; in [6] it was 94.5%. Besides, the growth in test [7] was 74.3%; in [8], 93.6%; in test [9], 116%; in test [10] it was 101%; in test [11] it was 89.7%; in test [12], 93.6%. The growth in test [13] is 66.5%; in [14], 105%; in test [15], 90.9%; in test [16], 76.4%; in test [17], 72.4%; in test [18], 100%. Further, the growth in test [19] was 92.1%.
Turning to `COc1ccc(-n2c(N)c(-c3nc4ccccc4[nH]3)cc(C#N)c2=O)cc1`, the growth was 89.4% in test [1]; 90.2% in test [2]; 60.5% in test [3]; 78.9% in [4]; 103% in test [5]; 90.9% in [6]. Moreover, the growth in test [7] is 102%; in [8], 98.2%; in test [9], 100%; in test [10] it was 105%; in [11], 79.1%; in [12], 85%. In addition, the growth was 77.8% in test [13]; 103% in test [14]; 75.9% in [15]; 92.3% in test [16]; 64% in test [17]; 99.3% in test [19].
Take `O=C1CCC/C=C\C[C@H]2C=CC(=O)/C2=C/C[C@H](CCc2cccc(C(F)(F)F)c2)O1`: the growth was -10.8% (active) in test [1]; -31.9% (active) in [2]; 15.2% in test [3]; -17.1% (active) in test [4]; -93% (active) in [5]; -82.8% (active) in test [6]. The growth in test [7] was -45.9% (active); in test [9] it was -39.5% (active); in [10] it was -57.2% (active); in test [11] it was -47.6% (active); in [12] it was -37.9% (active); in test [13] it was -95.5% (active). Further, the growth in test [14] was -68.9% (active); in test [15] it was -85.1% (active); in test [16], 12.5%; in [17] it was -79.7% (active); in test [18], 4.33% (active); in [19], -18.6% (active).
On to `Cc1cc2nc3ccc(N=Nc4ccc(N(C)C)cc4)cc3n(-c3ccccc3)c-2cc1=N`, for which the growth was -77.2% (active) in test [1]; -67% (active) in [2]; -84% (active) in test [3]; -93.7% (active) in test [4]; -69.4% (active) in test [5]; -95.3% (active) in [6]. The growth in [7] was -76.7% (active); in test [8] it was -66.5% (active); in [9], -96.6% (active); in test [10] it was -94.6% (active); in test [11], -94.6% (active); in [12] it was -52.8% (active). Besides, the growth in test [13] was -91.2% (active); in test [14], -82.2% (active); in [15], -92% (active); in [16], -96.5% (active); in test [17], -46.9% (active); in [18] it was -47.3% (active). Further, the growth in [19] was 0.81% (active).
Take `CC(=O)N1N=C(c2ccc(Nc3nc(Nc4ccc(F)cc4)nc(Nc4ccc(Cl)cc4)n3)cc2)CC1c1ccc(Cl)cc1` (configuration not stated): the growth in test [1] was 93.4%; in [2] it was 106%; in [4], 83.5%; in [5] it was 94.7%; in test [20], 68.8%; in test [6], 105%. The growth in [7] is 99%; in test [8], 89.8%; in test [9] it was 121%; in test [10] it was 109%; in test [11], 87.3%; in [12], 107%. For the same compound, the growth in test [13] is 56.8%; in test [14], 110%; in test [15] it was 83.1%; in [16], 83%; in test [17], 88.9%; in test [18], 110%.
Take `O=C(Nc1ccc(Br)cc1F)c1cc(Br)ccc1O`: the growth was 4.49% (active) in [1]; 59.3% in test [2]; 1.84% (active) in test [3]; 19.6% in test [4]; 13.8% in test [5]; -93.7% (active) in [6]. The growth was 6.99% (active) in test [8]; 8.29% (active) in test [9]; 9.76% (active) in [11]; -10.9% (active) in [12]; -11% (active) in test [13]; 15.3% in test [14]. Further, the growth in test [15] is -0.439% (active); in test [16], 2.12% (active); in test [17], -42% (active); in [18] it was 20.9%; in test [19] it was 1.26% (active).
On to `COC(=O)/C=C1\S/C(=N\Nc2ccc([N+](=O)[O-])cc2[N+](=O)[O-])N(C2CCCCC2)C1=O`, for which the growth is 11% in test [1]; 26.7% in [2]; 51.4% in test [3]; 51.3% in test [4]; 25.8% in [5]; 82.4% in test [6]. Besides, the growth is 38.7% in test [7]; 72.4% in test [8]; 86.5% in test [9]; 90.5% in test [10]; 78.5% in [11]; 21.6% in test [12]. Further, the growth in test [13] is 19.2%; in test [14] it was 60.2%; in test [15] it was 42.3%; in [16], 57.1%; in test [17] it was 63.1%; in [18], 17.9%. The growth in test [19] is 42.7%.
`Oc1ccc(Cl)cc1Cc1cc(Cl)cc(Cl)c1O`: the growth in test [1] is 41.2%; in test [2], 107%; in test [3] it was 60.5%; in [4], 34.8%; in [5] it was 13%; in test [6] it was 5.53% (active). Besides, the growth in test [7] was -9.82% (active); in test [8] it was 20.2%; in test [9], 31.2%; in test [10], 37.4%; in [11] it was 35.6%; in test [12], 20.4%. Besides, the growth in test [13] was 44.8%; in [14], 79.5%; in test [15] it was 27.9%; in test [16], 49.6%; in test [17], 85.9%; in test [18] it was 19.5%. The growth in [19] was 19.2%.
